Source: the supplement of paper PMC10849652
The full data set covers some 7,900 targets. This sample favours those with a hit. About 0.6% of all pairs of compound and target were hits.

What was measured:
Test in all cases: log2 fold change, soluble protein after heating vs DMSO (PISA); higher = thermal stabilisation; K562 cells, 10 uM, 30 min; active = over 0.2 and 3.5 SD of the protein, either way, in both replicates (recomputed)
[1] = compound: C1=CC=C(C=C1)[C@H](COC2=CC3=C(C=C2)NC(=O)N3)NC(=O)C4=CC=CN(C4=O)CC5=CC(=C(C=C5)F)F
Procedure, shortened: (§1)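 For each measurement, 10 μM compound was applied for 30 min to K562 cells at 2×10^6 cells/mL. Aliquots were heated for 3 min across 48°C-58°C, pooled, and extracted in PBS with 0.5% NP-40 at 4°C; the supernatant after 21,000xg for 90 min was soluble protein. This was quantified by TMTpro 16plex LC-MS/MS with channel sums equalised, and thermal stability was reported relative to control samples from duplicates, on a log2 fold-change scale.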

[2] = compound: CC1=C(SC2=C1C(=N[C@H](C3=NN=C(N32)C)CC(=O)N)C4=CC=C(C=C4)Cl)C
Procedure, shortened: as §1

[3] = compound: CC1=C2C(=CC=C1)N=C(N(C2=O)C3=CC=CC=C3C)CN4C=NC5=C(N=CN=C54)N
Procedure, shortened: as §1

[4] = compound: Cc1sc2c(c1C)C(c1ccc(Cl)cc1)=N[C@@H](CC(=O)OC(C)(C)C)c1nnc(C)n1-2
Procedure, shortened: as §1

[5] = compound: c1ccc([C@@H]2C[C@H]2NC2CCNCC2)cc1
Procedure, shortened: as §1

Measured: log2 fold change

PUF60 isoform 2 (UniProt Q9UHX1)
UniProt Q9UHX1, sequence (Q9UHX1 whole entry, looked up): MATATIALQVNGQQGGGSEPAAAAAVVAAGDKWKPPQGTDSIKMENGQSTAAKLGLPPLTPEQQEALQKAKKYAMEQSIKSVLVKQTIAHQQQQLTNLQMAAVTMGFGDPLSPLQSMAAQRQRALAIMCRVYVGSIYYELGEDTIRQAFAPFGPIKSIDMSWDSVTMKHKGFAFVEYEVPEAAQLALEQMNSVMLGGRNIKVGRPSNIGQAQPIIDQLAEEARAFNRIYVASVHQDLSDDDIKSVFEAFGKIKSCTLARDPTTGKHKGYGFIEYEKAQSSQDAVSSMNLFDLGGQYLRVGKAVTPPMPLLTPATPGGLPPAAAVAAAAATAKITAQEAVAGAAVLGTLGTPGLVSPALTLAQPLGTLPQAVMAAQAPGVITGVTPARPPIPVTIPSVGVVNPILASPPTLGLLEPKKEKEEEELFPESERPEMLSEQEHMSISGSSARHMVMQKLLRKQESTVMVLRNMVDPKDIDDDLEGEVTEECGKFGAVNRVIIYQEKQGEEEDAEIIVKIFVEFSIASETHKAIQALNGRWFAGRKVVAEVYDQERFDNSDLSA
inactive: [1] 0.044 | [2] 0.097 | [3] -0.312 | [4] -0.146 | [5] -0.079

PLEKHM2 (UniProt Q8IWE5)
UniProt Q8IWE5, sequence (Q8IWE5 whole entry, looked up): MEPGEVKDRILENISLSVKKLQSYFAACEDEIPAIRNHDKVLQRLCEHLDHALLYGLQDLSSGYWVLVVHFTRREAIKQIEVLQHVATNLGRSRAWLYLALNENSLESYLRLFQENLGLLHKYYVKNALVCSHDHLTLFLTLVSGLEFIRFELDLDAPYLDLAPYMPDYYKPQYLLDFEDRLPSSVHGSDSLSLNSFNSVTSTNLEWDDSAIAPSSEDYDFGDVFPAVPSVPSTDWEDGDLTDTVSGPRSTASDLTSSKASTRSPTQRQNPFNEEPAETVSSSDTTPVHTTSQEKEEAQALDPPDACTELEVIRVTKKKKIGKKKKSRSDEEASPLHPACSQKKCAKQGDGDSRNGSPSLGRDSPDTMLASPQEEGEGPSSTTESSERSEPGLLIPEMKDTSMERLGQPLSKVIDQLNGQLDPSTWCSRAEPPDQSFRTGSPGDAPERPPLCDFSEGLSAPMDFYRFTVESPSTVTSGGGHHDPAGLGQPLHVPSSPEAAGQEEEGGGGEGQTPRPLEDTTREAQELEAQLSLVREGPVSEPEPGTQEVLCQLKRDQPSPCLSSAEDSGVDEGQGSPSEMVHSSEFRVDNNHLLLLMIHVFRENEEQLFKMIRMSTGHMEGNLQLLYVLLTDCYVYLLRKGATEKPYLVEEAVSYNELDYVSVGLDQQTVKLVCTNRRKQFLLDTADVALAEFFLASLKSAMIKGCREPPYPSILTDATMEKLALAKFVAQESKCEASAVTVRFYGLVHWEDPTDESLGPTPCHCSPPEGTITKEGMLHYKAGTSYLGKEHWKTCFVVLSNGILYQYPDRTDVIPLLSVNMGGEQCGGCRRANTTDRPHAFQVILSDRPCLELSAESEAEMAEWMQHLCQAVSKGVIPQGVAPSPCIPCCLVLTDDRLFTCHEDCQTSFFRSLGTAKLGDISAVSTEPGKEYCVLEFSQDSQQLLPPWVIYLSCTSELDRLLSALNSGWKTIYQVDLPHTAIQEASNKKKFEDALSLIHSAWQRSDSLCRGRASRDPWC
inactive: [1] -0.027 | [2] 0.076 | [3] -0.016 | [4] 0.089 | [5] -0.048

PCK2 (UniProt Q16822)
UniProt Q16822, sequence (Q16822 whole entry, looked up): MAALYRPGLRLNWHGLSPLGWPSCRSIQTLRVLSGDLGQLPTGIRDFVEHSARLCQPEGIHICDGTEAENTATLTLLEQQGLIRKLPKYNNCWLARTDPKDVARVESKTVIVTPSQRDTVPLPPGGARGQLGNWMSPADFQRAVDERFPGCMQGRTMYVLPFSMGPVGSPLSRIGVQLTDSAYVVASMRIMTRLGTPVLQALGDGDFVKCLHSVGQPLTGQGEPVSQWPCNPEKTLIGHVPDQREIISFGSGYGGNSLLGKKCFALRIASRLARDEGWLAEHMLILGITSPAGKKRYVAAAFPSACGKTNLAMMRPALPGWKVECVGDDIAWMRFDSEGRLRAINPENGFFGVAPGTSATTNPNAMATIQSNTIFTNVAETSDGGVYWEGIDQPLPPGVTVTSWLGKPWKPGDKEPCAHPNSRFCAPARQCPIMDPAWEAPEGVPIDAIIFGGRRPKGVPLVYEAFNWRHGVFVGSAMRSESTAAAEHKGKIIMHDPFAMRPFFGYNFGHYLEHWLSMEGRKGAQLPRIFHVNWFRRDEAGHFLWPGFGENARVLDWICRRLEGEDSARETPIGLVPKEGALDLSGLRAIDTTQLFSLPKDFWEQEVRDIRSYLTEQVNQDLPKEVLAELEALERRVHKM
inactive: [1] 0.051 | [2] 0.038 | [3] 0.057 | [4] 0.008 | [5] -0.038

PDE6D (UniProt O43924)
UniProt O43924, sequence (O43924 whole entry, looked up): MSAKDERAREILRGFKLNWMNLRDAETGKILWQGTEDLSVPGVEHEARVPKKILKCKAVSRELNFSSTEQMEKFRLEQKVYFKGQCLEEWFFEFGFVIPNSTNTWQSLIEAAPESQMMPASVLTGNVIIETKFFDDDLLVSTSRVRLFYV
inactive: [1] -0.053 | [2] 0.238 | [3] -0.004 | [4] -0.13 | [5] 0.017

PRIM2 (UniProt P49643)
UniProt P49643, sequence (P49643 whole entry, looked up): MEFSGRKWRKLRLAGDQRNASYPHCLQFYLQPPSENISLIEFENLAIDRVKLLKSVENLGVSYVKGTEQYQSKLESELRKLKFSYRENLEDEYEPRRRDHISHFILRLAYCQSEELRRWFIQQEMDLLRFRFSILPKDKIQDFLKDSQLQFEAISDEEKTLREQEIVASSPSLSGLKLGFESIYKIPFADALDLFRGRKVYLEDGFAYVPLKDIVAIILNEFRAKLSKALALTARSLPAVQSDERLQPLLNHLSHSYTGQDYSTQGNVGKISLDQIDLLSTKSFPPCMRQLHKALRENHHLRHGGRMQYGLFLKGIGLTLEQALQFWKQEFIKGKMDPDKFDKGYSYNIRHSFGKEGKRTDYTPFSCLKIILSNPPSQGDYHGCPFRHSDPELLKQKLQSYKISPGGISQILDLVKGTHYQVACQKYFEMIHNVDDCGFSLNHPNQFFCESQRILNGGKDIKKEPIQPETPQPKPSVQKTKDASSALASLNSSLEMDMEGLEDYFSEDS
inactive: [1] -0.07 | [2] 0.063 | [3] 0.189 | [4] 0.014 | [5] -0.092

PSMD12 (UniProt O00232)
inactive: [1] 0.021 | [2] -0.063 | [3] -0.066 | [4] -0.045 | [5] -0.009

PTPN23 (UniProt Q9H3S7)
UniProt Q9H3S7, sequence (Q9H3S7 whole entry, looked up): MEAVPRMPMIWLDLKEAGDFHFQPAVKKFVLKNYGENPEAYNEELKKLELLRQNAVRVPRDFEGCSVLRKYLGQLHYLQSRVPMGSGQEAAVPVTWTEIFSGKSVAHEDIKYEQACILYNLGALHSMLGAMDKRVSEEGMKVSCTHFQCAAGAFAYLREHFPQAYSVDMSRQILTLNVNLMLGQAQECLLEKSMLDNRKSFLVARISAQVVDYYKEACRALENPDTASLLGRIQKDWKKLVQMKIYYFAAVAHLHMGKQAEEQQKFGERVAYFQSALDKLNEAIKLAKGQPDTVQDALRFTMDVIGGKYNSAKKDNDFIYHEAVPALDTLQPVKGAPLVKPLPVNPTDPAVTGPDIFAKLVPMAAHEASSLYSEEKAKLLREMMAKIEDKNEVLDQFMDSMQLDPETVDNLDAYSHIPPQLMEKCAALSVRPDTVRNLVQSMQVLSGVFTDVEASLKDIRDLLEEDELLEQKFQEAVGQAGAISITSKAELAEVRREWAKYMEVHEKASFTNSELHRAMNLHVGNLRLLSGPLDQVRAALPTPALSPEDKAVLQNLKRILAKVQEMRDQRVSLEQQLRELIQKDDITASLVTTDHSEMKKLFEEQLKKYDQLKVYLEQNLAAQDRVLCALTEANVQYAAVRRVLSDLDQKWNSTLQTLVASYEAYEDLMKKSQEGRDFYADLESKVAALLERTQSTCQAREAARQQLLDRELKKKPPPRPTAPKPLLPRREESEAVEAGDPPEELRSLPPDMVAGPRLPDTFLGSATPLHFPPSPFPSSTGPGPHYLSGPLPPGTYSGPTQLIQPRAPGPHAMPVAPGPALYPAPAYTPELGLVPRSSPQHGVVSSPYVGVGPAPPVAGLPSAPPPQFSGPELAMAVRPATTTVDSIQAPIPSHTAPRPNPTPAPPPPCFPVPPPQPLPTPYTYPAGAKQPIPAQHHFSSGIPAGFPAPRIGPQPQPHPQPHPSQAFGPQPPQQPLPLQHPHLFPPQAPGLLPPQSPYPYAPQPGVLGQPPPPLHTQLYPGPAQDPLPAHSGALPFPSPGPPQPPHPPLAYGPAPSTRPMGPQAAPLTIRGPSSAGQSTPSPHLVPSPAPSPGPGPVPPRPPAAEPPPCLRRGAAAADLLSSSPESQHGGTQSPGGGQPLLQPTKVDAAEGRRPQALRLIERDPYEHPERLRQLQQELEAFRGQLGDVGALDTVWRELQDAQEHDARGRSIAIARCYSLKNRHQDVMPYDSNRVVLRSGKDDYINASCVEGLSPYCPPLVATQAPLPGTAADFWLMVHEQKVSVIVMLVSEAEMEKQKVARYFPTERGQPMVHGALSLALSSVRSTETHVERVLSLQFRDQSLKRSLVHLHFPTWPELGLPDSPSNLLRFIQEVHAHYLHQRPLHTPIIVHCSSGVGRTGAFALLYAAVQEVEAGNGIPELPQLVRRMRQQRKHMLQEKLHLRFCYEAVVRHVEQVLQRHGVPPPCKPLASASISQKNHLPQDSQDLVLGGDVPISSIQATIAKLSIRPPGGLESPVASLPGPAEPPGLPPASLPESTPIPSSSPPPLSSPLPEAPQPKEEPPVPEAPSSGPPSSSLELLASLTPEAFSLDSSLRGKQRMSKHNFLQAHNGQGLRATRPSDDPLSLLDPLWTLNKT
inactive: [1] -0.038 | [2] 0.048 | [3] 0.054 | [4] 0 | [5] 0.038

POLR2E (UniProt P19388)
inactive: [1] -0.013 | [2] 0.094 | [3] -0.023 | [4] 0.054 | [5] -0.06

PRKAB1 (UniProt Q9Y478)
UniProt Q9Y478, sequence (Q9Y478 whole entry, looked up): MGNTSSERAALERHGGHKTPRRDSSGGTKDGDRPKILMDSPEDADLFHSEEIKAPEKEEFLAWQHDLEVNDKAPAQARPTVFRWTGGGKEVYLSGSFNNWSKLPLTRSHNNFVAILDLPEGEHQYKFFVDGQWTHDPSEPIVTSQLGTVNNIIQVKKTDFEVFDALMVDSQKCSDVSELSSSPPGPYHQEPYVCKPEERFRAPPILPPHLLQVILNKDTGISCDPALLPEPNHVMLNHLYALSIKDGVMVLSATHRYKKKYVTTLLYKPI
inactive: [1] 0.011 | [2] 0.037 | [3] -0.024 | [4] -0.093 | [5] -0.037
